Efa HMGR inh – E. faecalis class II HMG-CoA reductase inhibition | AID 1066 | purified E. faecalis HMGR, NADPH absorbance 340 nm kinetic | 0.41% of 190,000 active | inhibition, % at 10 µM;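 active = inhibition above a set limit, the median over all tested compounds plus 3 SD, cut at about 9.5% in these data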;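 also: enzyme runs in reverse so mevalonate oxidation gives rising NADPH absorbance; 0% = complete reaction with DMSO and 100% = background rate lacking mevalonate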
Avidin bead fluor – compound fluoresces at 488/530 nm on avidin beads. 0.38% of 220,000 active. fluorescence (KMESF) at 10 µM. compound fluorescence 488/530 nm, flow cytometry; stronger effect = higher value. AID 1775; in the data active = fluorescence above about 47
EP2 modulator – EP2 receptor (human) modulation. induction, % at 25 µM. P43116. AID 940. EP2-expressing cells, cAMP HTRF FRET, PGE2 co-stimulation. 0.83% of 260,000 active;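 active = compounds whose cAMP rise, as percent of the full-agonist control response, exceeds 60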;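 also: rat C6 glioma line stably carrying human EP2 under a CMV promoter; the protocol text gives 20 µM as final concentration; 100% = response of wells given 1 µM PGE2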
Target sequence (P43116 whole entry, looked up): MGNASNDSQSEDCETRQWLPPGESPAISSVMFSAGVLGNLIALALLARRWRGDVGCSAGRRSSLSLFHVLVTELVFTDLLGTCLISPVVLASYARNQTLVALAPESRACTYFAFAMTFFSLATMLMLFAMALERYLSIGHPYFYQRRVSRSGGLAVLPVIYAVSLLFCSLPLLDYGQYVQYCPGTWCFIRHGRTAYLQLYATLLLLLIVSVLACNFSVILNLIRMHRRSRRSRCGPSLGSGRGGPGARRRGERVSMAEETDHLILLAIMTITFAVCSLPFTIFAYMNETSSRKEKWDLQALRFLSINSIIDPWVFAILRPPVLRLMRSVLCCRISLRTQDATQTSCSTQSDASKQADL
EP2 antag – blocks the human prostaglandin E2 receptor EP2. inhibition, % at 25 µM. P43116. 0.52% of 260,000 active. C6 glioma cells expressing human EP2, cAMP TR-FRET; cells stimulated with saturating PGE2;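 active = percent inhibition above 40 after rounding to a whole number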;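 also: rat C6 glioma host cells with rolipram phosphodiesterase inhibitor present; the protocol text gives 20 µM as final concentration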
GSH bead fluor – GSH bead compound fluorescence profile. GSH beads flow cytometry, compound fluorescence 488/530 nm; stronger effect = higher value. fluorescence (KMESF) at 10 µM. 0.25% of 190,000 active; in the data active = fluorescence above about 89;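 also: glutathione beads carrying GST-tagged Bcl family fusion proteins plus one bare bead set; values are compound well signal with DMSO vehicle wells as background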
Active calls of the source: *; x = no result shown; ! = a repeat was not active. Most compounds without a hit are left out; they make up all but 2.1% or so of the library.

SMILES	Efa HMGR inh	Avidin bead fluor	EP2 modulator	EP2 antag	GSH bead fluor
O=C(CCSc1nc(-c2ccco2)cc(C(F)(F)F)n1)NC1CCCC1	x	x	-12	7	x
CCOc1ccccc1N1CCN(C(=O)C(F)(F)F)CC1	-1	11	21	9	59
O=c1c2oc3ccccc3c2[nH]c(=S)n1-c1ccc(F)cc1	-1	4	65*	15	20
Cc1ccc(NS(=O)(=O)c2ccc(NC(=O)c3cccs3)cc2)c(C)c1	0	5	-21	3	11
O=C1c2ccccc2C(=O)c2c1ccc(N1C(=O)c3ccccc3C1=O)c2-c1c(N2C(=O)c3ccccc3C2=O)ccc2c1C(=O)c1ccccc1C2=O	x	x	0	45*	x
COc1ccc(CN(C(=O)c2ccco2)c2ccc(C)c(C)c2)cc1	1	21	65*	7	10
CC(C)(C)C1=CC=C(C(C)(C)C)C(=O)C1=O	x	4	-47	102*	x
CCn1c(=O)c(C(=O)NCc2cccnc2)c(O)c2ccccc21	2	x	65*	11	40
COC(=O)c1ccccc1OCCCCN1CC(C)OC(C)C1 (stereo unspecified)	-4	173*	25	4	9
CN(C)CCCN1CCC2(CCC(C(C)(C)C)CC2)CC1	x	x	22	51*	x
Clc1ccc(/C=N/NC(=Nc2ccccc2)c2ccccn2)c(Cl)c1	2	39	61*	x	31
CCCCCCCOC(=O)C1=C(C)Nc2ncnn2C1c1cccs1 (stereo unspecified)	-7	9	4	4	11
O=C(C1CCCCC1)N1CCC(Cn2nc(-c3cccs3)ccc2=O)CC1	x	x	-244	x	x
c1ccc2[nH]c(CSc3ncnc4c3oc3ccccc34)nc2c1	2	24	-12	10	15
O=C(NC1CCCC1)C(c1ccccc1)N(Cc1ccco1)C(=O)Cc1cccs1 (stereo unspecified)	-4	6	55	11	39
COc1ccc(-c2nnc(CSc3nnc(-c4ccncc4)n3C3CCCCC3)o2)cc1OC	-4	18	5	4	12
COc1cccc(Oc2cn[nH]c2-c2ccc(OC)cc2O)c1	-1	187*	-11	9	28
CCOC(=O)c1cc(C)sc1NC(=O)c1ccccc1Cl	x	x	71*	9	x
COC(=O)c1ccc(C2NC(=O)C(=O)/C2=C(\O)c2ccc(OC)c(OC)c2)cc1 (stereo unspecified)	x	x	-34	6	x
Cc1ccc2cc(CN(Cc3ccccc3)C(=O)NC3CCCCC3)c(=O)[nH]c2c1C	x	x	23	13	x
Cc1nc2ccccc2nc1N/N=C/c1ccc(O)cc1	x	7	-12	9	x
Cc1ccc2cc(CN(C(=O)C3CCC3)C3CCCC3)c3nnnn3c2c1C	x	x	56	13	x
COc1ccc(NC(=S)NCCc2c[nH]c3ccccc23)c(OC)c1	3	6	-58	55*	25
O=C(CSc1nc2ccccc2cc1Cc1ccccc1)Nc1nccs1	x	x	64*	18	x
O=C(Nc1ccc(Cl)c(C(F)(F)F)c1)N1CCCC(O)C1 (stereo unspecified)	4	66*	13	12	14
SMILES	Efa HMGR inh	Avidin bead fluor	EP2 modulator	EP2 antag	GSH bead fluor
COc1cccc(NC(=S)/C(=C(\[O-])c2ccc(OC(F)F)cc2)[n+]2ccccc2)c1	11*	11	7	9	12
COc1cc(C(=O)Nc2nnc(-c3ccc4c(c3)OCO4)s2)cc(OC)c1OC	x	x	9	18	x
O=C(Nc1c(C(=O)Nc2cccc3ccccc23)cnn1-c1ccccc1)c1ccco1	-3	7	17	1	99*
CCC(C)(C)n1nnnc1C(c1ccc(C(F)(F)F)cc1)N1CCC(C)CC1 (stereo unspecified)	x	x	77*	4	x
Nc1cc(-c2cccs2)nn(CC(=O)NCCc2ccc(F)cc2)c1=O	x	x	-70	5	x
O=S(=O)(Nc1nccs1)c1cc(Cl)ccc1Cl	-1	8	61*	10	39
CCn1c(=S)[nH]c2scc(-c3cccs3)c2c1=O	-1	31	-17	70*	15
COc1ccccc1-c1nn2c(=O)cc(C)nc2s1	-2	7	4	x	254*
O=C(NCC(=O)N(Cc1cccs1)C(C(=O)NC1CCCCC1)c1ccco1)c1ccco1 (stereo unspecified)	-4	6	-10	29	19
Cc1[nH]n2c(=O)c3c(nc2c1-c1ccc(Cl)cc1)CCC3	-7	17	-64	-2	19
CS(=O)(=O)N1CCN(c2ccccc2NC(=O)c2ccc(Cl)cc2)CC1	0	8	-8	1	9
C=CCNC(=S)N(Cc1ccccc1)Cc1ccccc1	-7	18	61*	5	10
COc1cccc2c1oc(=O)c1c(NC(C)=O)nc(-c3ccccc3)nc12	x	x	10	11	x
O=C(NCc1cccnc1)C(=O)NCC1OCCN1S(=O)(=O)c1cc(F)ccc1F (stereo unspecified)	x	75*	30	8	x
C=CCn1c(=N)c(C#N)cc2c(=O)n3ccccc3nc21	-1	7	4	6	104*
O=C(Nc1nc(-c2ccccc2)c(C(=O)c2ccccc2)s1)c1ccc(S(=O)(=O)N2CCCC2)cc1	-3	172*	3	25	64
CN(C)c1ccc(N=Cc2nc(-c3ccccc3)oc2OC(=O)c2cccc(Cl)c2)cc1	-7	17	35	10	18
COc1ccc(CN2CCN(Cc3ccnc(N4CCCC4)n3)CC2)cc1	x	x	-30	3	x
O=C(CSc1nnc(-c2ccncc2)o1)N(C1CCCCC1)C1CCCCC1	x	x	43	12	x
COc1ccc2c(c1)cc(C)c1nn(CC(N)=O)c(=O)n12	x	x	84*	14	x
CCN(CC)c1nc(Oc2ccc(C(=O)OC)cc2)nc(N2CCOCC2)n1	-4	8	62*	2	11
COc1ccc(-n2c(-c3ccccc3)nc(=S)c3c2CCCC3)cc1	3	24	40	x	9
NS(=O)(=O)c1ccc(CCNC(=O)c2cncc(Br)c2)cc1	-6	50*	16	8	21
NC1=NC(=O)S/C1=C\c1ccc(F)cc1	24*	26	-25	12	8
Cn1cnc([N+](=O)[O-])c1Sc1nc(N)nc2c1ncn2Cc1ccccc1	x	x	7	53*	x
SMILES	Efa HMGR inh	Avidin bead fluor	EP2 modulator	EP2 antag	GSH bead fluor
Cc1cccc(C2(c3cccc(C)c3)CC2C(=O)Nc2ccc([N+](=O)[O-])cc2O)c1 (stereo unspecified)	-6	15	61*	8	13
O=C(NCCN=C1NS(=O)(=O)c2ccccc21)c1ccncc1	-11	72*	6	6	10
C=CCn1cc(-c2ccc(Cl)cc2)cc(C#N)c1=O	2	x	-10	5	11
CC(C)(C)c1cc(NCc2ccccn2)n2ncc(-c3ccccc3)c2n1	x	10	62*	5	x
Cc1ccc(C)c(C(=O)COc2ccc(C)nc2[N+](=O)[O-])c1	0	6	29	23	256*
O=c1c2ccccc2nc(-c2ccc(Br)cc2)n1Cc1ccccc1	-1	18	63*	9	11
CCc1nn(CC(=O)OC2CCCCC2)c(=O)c2cc3oc(C)cc3n12	x	x	-37	10	x

Bioassay records (PubChem)
